A selection: hits, their analogues and other compounds. The true share with any hit is near 11%.
L major viab: Leishmania major promastigote growth inhibition. Leishmania major promastigotes, resazurin fluorescence viability. inhibition, % at 10 µM. hit rate 9% among 200,000. AID 1063; in the data active = inhibition above about 50%;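 also: promastigotes grown with compound for 44 hours at 28 °C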
Autophagy HCS: alters autophagy in cells | MEF GFP-LC3 puncta imaging; test concentration mostly 10 µM | hit rate 0.98% among 190,000 | calls only at 10 µM (by protocol);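 active = percentage of spot-positive cells more than 3 SD above its plate mean, without a fluorescence outlier flag or 80% toxicity; inconclusive = no clear call, values can overlap the other calls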;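 also: spot-positive cell cutoff set from DMSO-treated cells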
Ins promoter up: MIN6 insulin promoter up-regulation | z-score at 5 µM | hit rate 0.3% among 190,000 | MIN6 insulin promoter-GFP reporter, high-content imaging; active compounds read high;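 active = z-score above 3 at 5 µM with at least 500 cells counted in the well; inconclusive = wells under 500 cells, flagged as cytotoxic or low count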
WT yeast gro inh: growth inhibition of WT yeast, mitochondrial fusion screen; inhibition, % at 10 µM; mitochondrial fusion phenotypic screen, WT strain; hit rate 2.1% among 190,000; in the data active = inhibition above about 58%; tested in S. cerevisiae
Insulin prom inh: TRM-6 insulin promoter activity inhibition | AID 1273 | TRM-6 cells (human fetal islet line), insulin promoter-eGFP reporter, imaging; reporter expression induced with tamoxifen | inhibition, % at 2 µM | hit rate 0.9% among 130,000;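 active = inhibition above the mean plus 3 SD, with well images judged a real hit on visual review, cut at about 60% in these data, passing the limit was not always enough; inconclusive = inhibition over the cutoff but images rejected on review; inactive = inhibition not above the cutoff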
* hit, by the source's call; i = inactive; ? = inconclusive; / = not tested or not shown; + = active, no number.

SMILES	L major viab	Autophagy HCS	Ins promoter up	WT yeast gro inh	Insulin prom inh
CCOC(=O)N1CCN(C(=O)CSCC(=O)Nc2nc(-c3cccs3)cs2)CC1	78.8*	i	-0.22	-3.6	-31.2
Nc1[nH]ncc1-c1ccc(Cl)cc1	1.2	+	0.02	5.2	-22.2
O=C1c2ccccc2C2=Nc3ccccc3SC(c3cccc(F)c3)C12 (configuration not stated)	88.8*	i	-0.74	84.2*	-31.2
C=CCn1c(C)csc1=Nc1ccccc1C	10.8	i	-0.59	30.7	-25.0
Cc1cc(S(=O)(=O)NC2CCCCC2)c(C)s1	4.6	i	3.49*	-9.3	/
CC(=O)c1cccc(NC(=O)C2C(c3ccccc3)C2(Cl)Cl)c1 (configuration not stated)	33.3	i	-0.53	36.2	-23.5
CCN(Cc1ccccc1)C(c1cccs1)c1nnnn1C1CCCCC1 (configuration not stated)	31.2	i	-3	75.3*	18.8
CC(c1nnnn1C1CCCCC1)N(Cc1ccccc1)Cc1cccnc1 (configuration not stated)	92.3*	i	-1.19	2.7	-248.0
CC(C)NCC1CCc2cc(CO)c([N+](=O)[O-])cc2N1 (configuration not stated)	/	/	0.08	/	/
C/C(=N\NC(=O)Cc1csc(N2CCOCC2)n1)c1ccc(Cl)c(Cl)c1	12.4	i	-0.2	10.5	/
Fc1ccccc1COc1ccc(Br)cc1CNCc1ccncc1	99.7*	i	/	-16.8	-21.6
OCCC1CN(Cc2nc(-c3ccc(F)cc3)cs2)CCN1CCc1ccccc1 (configuration not stated)	84.8*	i	-1.37	-14.2	/
COc1cccc(CNc2nc(-c3cccnc3)nc3ccccc23)c1	76.1*	i	-1.06	26.6	/
COC(=O)c1ccc(NC(=O)Cc2ccc(C)cc2)cc1	64.6*	i	-0.37	-14.3	-9.7
Cc1nc(NCc2ccc3c(c2)OCO3)c2oc3ccccc3c2n1	6.9	i	/	39.2	57.1
Cc1nn2c(Nc3ccccc3)c3c(nc2c1-c1ccccc1)CCC3	7.8	i	-0.06	14.2	90.8*
CCn1cc(C(=O)N2CCc3ccccc32)c(=O)c2cc(S(=O)(=O)N(C)C3CCCCC3)ccc21	5.1	i	-0.06	83.3*	14.3
CCCCC(=O)Nc1cccc(C(=O)N/N=C/c2ccc(OC)cc2OC)c1	99.7*	i	-0.11	10.4	/
COCCN(C(=S)Nc1c(C)cc(C)cc1C)C(C)c1cccnc1 (configuration not stated)	88.8*	i	0.11	-1.5	-33.3
COC(=O)c1c(NC(=O)CN2CCC3(O)CCCCC3C2c2ccc(F)cc2)sc(C)c1C (configuration not stated)	77.3*	i	-0.1	58.9*	-14.3
CSc1ccc(C(=S)N2CCN(C)CC2)cc1	94.0*	i	-0.03	-10.2	11.4
CN1C(=O)Cc2cc(S(=O)(=O)N3CCOCC3)ccc21	-1.7	i	0.47	9.2	-10.0
CCOC(=O)c1ccc(NC(=O)N2CCOCC2)cc1	-8.0	i	0.19	2.6	-31.4
Cn1cnnc1SCc1ccc(C(=O)N=Nc2c(O)n(C)c3ccccc23)cc1	1.5	i	/	-5.7	/
Cc1ccc(N2C(=O)[C@@H]3C(C(=O)C(c4ccccc4)c4ccccc4)=NN[C@@H]3C2=O)cc1	-5.6	i	-0.22	3.8	/
SMILES	L major viab	Autophagy HCS	Ins promoter up	WT yeast gro inh	Insulin prom inh
CCN1c2ccccc2NC2C1C(C(C)=O)C(=O)N2c1ccc(Cl)cc1 (configuration not stated)	35.4	+	/	16.3	-133.3
CC(=Nc1ccc(C)cc1)c1sc2ccccc2c1O	-2.7	i	0.59	8.1	26.3
Cc1nn2c(COc3ccc(NC(=O)c4ccccc4Cl)cc3)nnc2c2ccccc12	3.0	i	-0.19	8.6	32.3
O=C(Nc1nnc(-c2cccs2)o1)c1cccc(C(F)(F)F)c1	95.3*	i	-0.01	62.1	/
O=C(CCC(=O)Nc1ccc(Cl)cc1Cl)N/N=C/c1ccc([N+](=O)[O-])o1	100.7*	i	-0.95	-9.0	/
CC(C)NC(=S)N/N=C/c1ccc2c(c1)OCCO2	-2.8	i	-0.27	22.2	/
Cc1ccc(OCC(=O)N/N=C/c2c[nH]c3ccccc23)c([N+](=O)[O-])c1	-1.3	i	0.1	-0.6	/
Clc1ccccc1CN(Cc1ccco1)Cc1nnnn1C1CCCC1	35.1	i	/	30.6	-58.1
Cc1cc(C)c(C(=O)COC(=O)CCNS(=O)(=O)c2c(Cl)cccc2Cl)cc1C	73.5*	i	0.4	37.3	40.3
COc1ccc(S(=O)(=O)NC2CCCCC2)c(C)c1C	14.9	i	-0.05	1.2	-9.5
COc1cc(C(=O)Nc2ccc3c(c2)OCO3)ccc1OCc1c(C)noc1C	9.9	i	0.72	21.6	/
Cc1ccc(C2=N/C(=C\c3cccnc3)C(=O)O2)cc1	66.2*	i	-0.06	11.6	-23.1
CCc1ccc(OCC(=O)NCCN(C)C)c(Br)c1	95.6*	i	/	8.3	-21.4
CCOc1ccc(N2C(=O)C(CC(=O)Nc3ccccc3)N(Cc3ccccn3)C2=S)cc1 (configuration not stated)	23.4	i	-0.8	-2.6	/
COc1ccc(C(=O)NC(=S)Nc2ccc3c4c(cccc24)CC3)cc1OC	-7.7	i	0.08	-0.5	/
Cc1c(C=O)c2ccccc2n1CC(=O)NCc1ccc2c(c1)OCO2	10.3	i	-0.58	-25.7	0.0
Cc1nc2c(c3c1[nH]c1ccccc13)C(=O)CC(C)(C)C2	63.6*	i	1.98	7.1	/
COc1ccccc1C(=O)NCCCNc1ccc([N+](=O)[O-])cc1	0.3	i	-0.38	-7.8	0.0
O=C(Cc1ccccc1)Nc1ccc(NC(=O)c2cccs2)c(Cl)c1	-5.4	i	0.08	-0.1	41.7
Cc1ccc(NC(=O)CNc2ccccc2CN(C)C2CCCCC2)cc1	60.4*	i	-0.31	7.3	/
CC(=O)c1sc(C(C)(C)C)cc1NC(=O)c1ccccc1C(=O)O	/	/	-0.16	/	/
CCCNC(=S)N1CCN(CC)CC1	1.2	i	-0.52	-13.2	/
Cc1c(C#N)c(N=CN(C)C)c(C(=O)c2ccccc2)n1-c1ccc(Br)cc1	-4.0	i	/	5.9	-32.3
COc1ccc(N2CCN(Cc3nc4scc(-c5cccs5)c4c(=O)[nH]3)CC2)cc1	-10.2	i	-1.01	16.0	-75.0
CCOc1cc(/C=N/Nc2nc(-c3cccc(S(=O)(=O)N4CCCC4)c3)cs2)ccc1O	92.6*	i	-0.92	-0.3	57.1
CN(NC1OC(=O)c2ccccc21)c1ccccc1[N+](=O)[O-] (configuration not stated)	/	/	0.12	/	/
